Several values for one entry are separate records, joined by “and”; a condition that tells them apart may be missing. Equal entries are not always repeated. Results filed as inconclusive are left out. More than one record can exist for a structure, and the calls need not agree. Activity calls are given as the source filed them. Unless noted, the call rests on the fitted dose curve; in most records, active means well fitted curve in the direction sought with a large enough effect; inconclusive means small, poorly fitted or top-dose-only effect, or another doubt; inactive means no such curve, though single readings can be large; an effect the other way counts as inactive or inconclusive.
Legend:
[1] = Confirmation and Secondary Assay for Modulators of Hemoglobin Beta Chain Splicing at IVS2 654 locus (AID 910);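 further: HeLa cells stably carrying EGFP split by mutant beta-globin IVS2-654 intron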;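 further: potency means the concentration at half of the fitted maximal effect; potency of activators that raise GFP signal by restoring correct splicing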
Method in brief: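 HeLa cells stably expressing EGFP interrupted by β-globin IVS2-654 intron, seeded overnight in Opti-MEM/2% FCS, then treated 2 days at 37 °C. Restored splicing read as total peak GFP intensity per well by laser scanning cytometry (488 nm excitation, 500–520 nm emission); 500 nM antisense PNA as control.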

[2] = Confirmation and Secondary Assay for Modulators of Hemoglobin Beta Chain Splicing at IVS2 705 locus (AID 930);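 further: GFP fluorescence per well restored by corrected splicing of the IVS2-705 intron in EGFP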; further: potency means the concentration at half of the fitted maximal effect;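 on activation: HeLa cells stably expressing the EGFP-705 splicing reporter; series mostly up to about 46 µM; % of control where 0% means no effect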
Method in brief: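 Secondary splice-site specificity test uses HeLa expressing CMV-driven EGFP interrupted by IVS2-705; cells were treated 2 days at 37C with 500 nM antisense PNA as positive control.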

[3] = qHTS Assay for Identification of Small Molecule Agonists for Thrombopoietin (TPO) Signaling Pathway (AID 917); further: on the % scale 0 is the no-effect control and ±100 the full control effect
Method in brief: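 Luminescence from a Glycoprotein IIb promoter–driven luciferase reporter served as read-out in murine Ba/F3 cells carrying the human TPO receptor. Cells, deprived of IL-3 overnight, received compounds with 26 pM TPO and were incubated 24 hrs at 37 C.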

[4] = target: Muscarinic acetylcholine receptor M1 (Rattus norvegicus) (UniProt P08482); assay: qHTS Assay for Antagonists of Acetylcholine Muscarinic M1 Receptor: Kinetic Measurement of Intracellular Calcium Response (AID 943);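 further: Fluo-4 calcium signal as peak divided by basal fluorescence over 4 min; series mostly up to about 35 µM; nearly all actives have a fitted effect of over 75% in size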
Method in brief: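 CHO cells stably expressing rat M1 were loaded with no-wash Fluo-4 dye for 1 h at 37C, pre-incubated 10 min with compound, then challenged with EC80 carbachol (100 nM final); kinetic calcium read 4 min, peak/basal ratio.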

[5] = target: Muscarinic acetylcholine receptor M1 (Rattus norvegicus) (UniProt P08482); assay: qHTS Assay for Antagonists of Acetylcholine Muscarinic M1 Receptor: Measurement of IP-One Response (AID 944); further: nearly all actives have a fitted effect of over 75% in size
Method in brief: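 CHO cells expressing rat M1 receptor, recovered overnight, were pre-incubated 10 min with compound, then stimulated 30 min with carbachol at EC80 (200 nM) in LiCl-containing buffer, pH 7.4. IP1 accumulation was read by HTRF (620/665 nm).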

[6] = target: Pyruvate kinase (Leishmania mexicana) (UniProt Q27686); assay: qHTS Validation Assay for Inhibitors of Leishmania Mexicana Pyruvate Kinase (AID 945);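 further: 0% = DMSO only neutral control wells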
Method in brief: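 Read-out: luminescence from PKLight stop/detection reagent, data normalized to DMSO. Reaction: 0.2 nM E451W LmPYK, 0.5 mM PEP, 0.1 mM ADP, pH 7.2, 1 h room temperature.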

[7] = qHTS Assay for Identification of Small Molecule Agonists for Hypoxia Response Element Signaling Pathway (AID 914; active means well fitted activation curve with a large enough effect in the signal ratio, with a control signal flat, not every such curve was filed as active; the % refers to the signal ratio; further: % of control where 0% means no effect); details: ME-180 (cervical carcinoma) HRE-bla reporter, beta-lactamase ratio, CoCl2, 17 h; activation: stronger effect = higher value
Method in brief: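 qHTS titration; ME-180 HRE-bla cells; EC50 CoCl2 co-treatment, 17 h at 37 degrees Celsius; CCF4 dye, ex 405nm, em 460nm and 530nm; %Activity from ratio; AC50.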

[8] = Cell Viability - LYMP2-001 (AID 921);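 further: cells exposed to compound for 24 h at 37 °C; nearly all actives have a fitted effect of over 70% in size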; further: potency means the concentration at half of the fitted maximal effect
Method in brief: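 Steps: seed 2500 lymphoblastoid cells/well; 5 hr, 37 C; add compound; 24 hr, 37 C; CellTiter-Glo reagent, 30 min room temperature; read luminescence. Concentration-response modeled by Hill equation for AC50.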

[9] = MultiTox-Fluor Cytotoxicity Assay - LYMP1-001 - Dead Cells (AID 946);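 further: cells exposed to compound for 16 h; 0% = DMSO and 100% = tetraoctylammonium bromide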
Method in brief: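 In this qHTS, 15 uM tetraoctylammonium bromide defined 100% and DMSO defined basal activity. Lymphoblastoid cells (LYMP1-001, 2500 per well) received compound for 16 hr at 37 C before a fluorogenic dead-cell substrate readout at 485/520 nm.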

[10] = qHTS Assay for Identification of Small Molecule Antagonists for Thrombopoietin (TPO) Signaling Pathway (AID 918); details: TPO-dependent cell signaling reporter, antagonist mode; further: potency means the concentration at half of the fitted maximal effect; nearly all actives have a fitted effect of over 60% in size
Method in brief: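 Murine Ba/F3 cells stably expressing human TPO receptor and a Glycoprotein IIb promoter–luciferase reporter were IL-3-starved overnight, treated with compounds plus TPO (26 pM final, its EC50) for 24 hrs at 37 C, then read by luminescence.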

Chain of Pyruvate kinase (Leishmania mexicana) (Q27686 2-499 E452W): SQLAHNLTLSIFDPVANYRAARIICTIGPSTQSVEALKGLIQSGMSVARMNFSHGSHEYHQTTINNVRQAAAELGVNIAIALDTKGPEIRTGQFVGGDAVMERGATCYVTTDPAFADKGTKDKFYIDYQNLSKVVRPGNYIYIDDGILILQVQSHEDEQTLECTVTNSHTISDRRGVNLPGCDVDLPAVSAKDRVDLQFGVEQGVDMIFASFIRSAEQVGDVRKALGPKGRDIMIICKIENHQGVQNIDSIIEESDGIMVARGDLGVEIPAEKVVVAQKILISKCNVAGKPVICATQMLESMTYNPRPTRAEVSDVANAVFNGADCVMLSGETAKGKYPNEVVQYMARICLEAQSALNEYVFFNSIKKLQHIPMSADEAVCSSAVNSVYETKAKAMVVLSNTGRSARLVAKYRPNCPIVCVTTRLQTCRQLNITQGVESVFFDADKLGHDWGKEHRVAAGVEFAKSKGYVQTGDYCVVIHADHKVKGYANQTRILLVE
Chain of Muscarinic acetylcholine receptor M1 (Rattus norvegicus) (P08482 whole entry, looked up): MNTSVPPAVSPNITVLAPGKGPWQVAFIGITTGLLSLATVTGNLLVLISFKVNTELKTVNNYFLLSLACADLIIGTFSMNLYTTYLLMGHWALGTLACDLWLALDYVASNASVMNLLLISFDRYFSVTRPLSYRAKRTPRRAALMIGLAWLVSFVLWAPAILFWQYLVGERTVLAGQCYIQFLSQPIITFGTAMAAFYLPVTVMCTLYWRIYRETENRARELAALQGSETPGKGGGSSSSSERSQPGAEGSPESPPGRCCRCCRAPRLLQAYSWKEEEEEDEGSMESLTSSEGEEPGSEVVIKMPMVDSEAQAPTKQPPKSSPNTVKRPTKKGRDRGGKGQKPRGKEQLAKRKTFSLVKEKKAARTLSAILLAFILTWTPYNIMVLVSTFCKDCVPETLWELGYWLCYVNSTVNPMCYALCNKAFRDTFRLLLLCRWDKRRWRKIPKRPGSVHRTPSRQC

O=C(O)COCCN1CCN(C(c2ccccc2)c2ccc(Cl)cc2)CC1 (stereo not drawn)
inactive: Potency [1] | Potency [2]

N=c1nc(N2CCCCC2)cc(N)n1O
inactive: Potency [1] | outcome [3] | Potency [2] | Potency [4] | Potency [5] | outcome [6]

NS(=O)(=O)c1cc2c(cc1Cl)NC=NS2(=O)=O
inactive: Potency [1] | activation [7] 13.9% and 2.11% and -1.51% | outcome [3] | Potency [8] | Potency [2] | outcome [6] | outcome [9]

O=c1[nH]cnc2[nH]ncc12
inactive: Potency [1] | outcome [3] | Potency [8] | Potency [2] | outcome [6] | outcome [9]

CCCc1nc2c(C)cc(-c3nc4ccccc4n3C)cc2n1Cc1ccc(-c2ccccc2C(=O)O)cc1
inactive: Potency [1] | Potency [2]

CN1CCN(CCCN2c3ccccc3Sc3ccc(C(F)(F)F)cc32)CC1
inactive: Potency [1] | Potency [2] | outcome [6]
active: Potency [10] 15.8 µM

CCN(CC)CCCC(C)Nc1ccnc2cc(Cl)ccc12 (stereo not drawn)
inactive: Potency [1] | Potency [2]

CC(=O)Oc1ccccc1C(=O)O
inactive: Potency [1] | outcome [3] | Potency [8] | Potency [2] | outcome [6] | outcome [9]

O=c1n(CCCN2CCN(c3cccc(Cl)c3)CC2)nc2ccccn12
inactive: Potency [1] | outcome [3] | Potency [2] | Potency [5] | outcome [6]

Cn1cnc([N+](=O)[O-])c1Sc1ncnc2nc[nH]c12
active: Potency [1] 1.58 µM | Potency [8] 39.8 µM
inactive: outcome [3] | outcome [6] | outcome [9]
inactive and 2.51 µM (active): Potency [2]

N#Cc1ccc(C(c2ccc(C#N)cc2)n2cncn2)cc1
inactive: activation [7] -2.88%

COc1ccc2nc(S(=O)Cc3ncc(C)c(OC)c3C)[nH]c2c1 (stereo not drawn)
inactive: activation [7] -6.85% and -23.9%

— PubChem BioAssay (NCATS)
